In PubChem BioAssay AID1159580 (chemical genetic matrix, 2015):
Hit rate of the full screen: of about 5,500 compounds, about 2,000 (36%) were called active. Roughly 18% stayed inconclusive and do not appear here. Rule as the data show it: active = normalized growth mostly below about 0.91 (no sharp cut-off); inconclusive = no clear call, values can overlap the other calls; inactive = mostly above about 0.92. The list shows a part of the results.

Test: chemical genetic growth profiling, strain panel (AID 1159580);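 also: tested at 20 µM; growth read once vehicle control cultures reached saturation at 30 °C; 1 = growth at the plate median or of vehicle wells; lower values mean less growth of the strain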
Details: growth OD

Measured: normalized growth

COC(=O)/C(=C1\OC(=O)C(c2ccccc2)=C1O)c1ccccc1
inactive: S. cerevisiae deletion strains, locus YJL187C, strain SWE1, active compounds read low 0.98 | S. cerevisiae deletion strains, locus YJR043C, strain POL32, active compounds read low 1.02 | S. cerevisiae deletion strains, locus YJR066W, strain TOR1, active compounds read low 0.902 | S. cerevisiae deletion strains, locus YKL009W, strain mrt4, active compounds read low 1.01 | S. cerevisiae deletion strains, locus YKL068W, active compounds read low 0.965 | S. cerevisiae deletion strains, locus YKL085W, strain MDH1 (second series), active compounds read low 0.965 | S. cerevisiae deletion strains, locus YKL085W, strain MDH1, active compounds read low 0.965 | S. cerevisiae deletion strains, locus YKL160W, strain elf1, active compounds read low 0.969 | S. cerevisiae deletion strains, locus YKR001C, strain vps1, active compounds read low 1.03 | S. cerevisiae deletion strains, locus YKR026C, strain gcn3, active compounds read low 0.935 | S. cerevisiae deletion strains, locus YKR091W, strain srl3, active compounds read low 0.965 | S. cerevisiae deletion strains, locus YLL001W, strain dnm1, active compounds read low 0.97 | S. cerevisiae deletion strains, locus YLL026W, active compounds read low 0.974 | S. cerevisiae deletion strains, locus YLL041C, strain sdh2, active compounds read low 0.956 | S. cerevisiae deletion strains, locus YLR027C, strain aat2, active compounds read low 0.969 | S. cerevisiae deletion strains, locus YLR039C, strain RIC1, active compounds read low 1.03 | S. cerevisiae deletion strains, locus YLR058C, strain SHM2, active compounds read low 1.01 | S. cerevisiae deletion strains, locus YLR102C, strain apc9, active compounds read low 0.988 | S. cerevisiae deletion strains, locus YLR221C, strain rsa3, active compounds read low 0.981 | S. cerevisiae deletion strains, locus YLR258W, strain gsy2, active compounds read low 0.985 | S. cerevisiae deletion strains, locus YLR262C, strain YPT6 (second series), active compounds read low 0.915 | S. cerevisiae deletion strains, locus YLR262C, strain YPT6, active compounds read low 1 | S. cerevisiae deletion strains, locus YLR268W, strain sec22, active compounds read low 1.03 | S. cerevisiae deletion strains, locus YLR320W, strain mms22, active compounds read low 0.981 | S. cerevisiae deletion strains, locus YLR330W, strain CHS5, active compounds read low 0.996 | S. cerevisiae deletion strains, locus YLR342W, strain FKS1 (second series), active compounds read low 1 | S. cerevisiae deletion strains, locus YLR342W, strain FKS1, active compounds read low 0.976 | S. cerevisiae deletion strains, locus YLR357W, strain rsc2, active compounds read low 1.01 | S. cerevisiae deletion strains, locus YLR370C, strain arc18, active compounds read low 0.97 | S. cerevisiae deletion strains, locus YLR371W, strain rom2, active compounds read low 1 | S. cerevisiae deletion strains, locus YLR384C, strain iki3, active compounds read low 0.982 | S. cerevisiae deletion strains, locus YLR418C, strain cdc73, active compounds read low 0.996 | S. cerevisiae deletion strains, locus YML016C, strain PPZ1, active compounds read low 1.01 | S. cerevisiae deletion strains, locus YML032C, strain rad52, active compounds read low 0.987 | S. cerevisiae deletion strains, locus YML120C, strain ndi1, active compounds read low 0.985 | S. cerevisiae deletion strains, locus YML124C, strain tub3, active compounds read low 0.993 | S. cerevisiae deletion strains, locus YMR058W, strain fet3, active compounds read low 0.981 | S. cerevisiae deletion strains, locus YMR078C, strain ctf18, active compounds read low 1 | S. cerevisiae deletion strains, locus YMR125W, strain sto1, active compounds read low 0.982 | S. cerevisiae deletion strains, locus YMR129W, active compounds read low 0.965 | S. cerevisiae deletion strains, locus YMR205C, strain PFK2, active compounds read low 0.965 | S. cerevisiae deletion strains, locus YMR223W, strain ubp8, active compounds read low 0.98 | S. cerevisiae deletion strains, locus YMR231W, strain pep5, active compounds read low 0.98 | S. cerevisiae deletion strains, locus YMR307W, strain GAS1, active compounds read low 1.1 | S. cerevisiae deletion strains, locus YNL067W, strain RPL9B, active compounds read low 1.03 | S. cerevisiae deletion strains, locus YNL071W, strain lat1, active compounds read low 0.98 | S. cerevisiae deletion strains, locus YNL128W, strain TEP1, active compounds read low 1.02 | S. cerevisiae deletion strains, locus YNL183C, strain NPR1, active compounds read low 0.899 | S. cerevisiae deletion strains, locus YNL209W, strain ssb2, active compounds read low 0.967 | S. cerevisiae deletion strains, locus YNL233W, strain BNI4, active compounds read low 1.02 | S. cerevisiae deletion strains, locus YNL248C, strain rpa49, active compounds read low 0.985 | S. cerevisiae deletion strains, locus YNL250W, strain rad50, active compounds read low 0.998 | S. cerevisiae deletion strains, locus YNL271C, strain bni1, active compounds read low 0.986 | S. cerevisiae deletion strains, locus YNL298W, strain CLA4, active compounds read low 0.982 | S. cerevisiae deletion strains, locus YNL307C, strain MCK1, active compounds read low 0.988 | S. cerevisiae deletion strains, locus YNL322C, strain KRE1 (second series), active compounds read low 0.953 | S. cerevisiae deletion strains, locus YNR049C, strain mso1, active compounds read low 0.959 | S. cerevisiae deletion strains, locus YNR052C, strain pop2, active compounds read low 1.01 | S. cerevisiae deletion strains, locus YOL006C, strain TOP1, active compounds read low 1.17 | S. cerevisiae deletion strains, locus YOL012C, strain htz1 0.689 | S. cerevisiae deletion strains, locus YOL147C, strain pex11, active compounds read low 0.99 | S. cerevisiae deletion strains, locus YOR001W, strain rrp6, active compounds read low 0.974 | S. cerevisiae deletion strains, locus YOR061W, strain CKA2, active compounds read low 0.999 | S. cerevisiae deletion strains, locus YOR069W, strain VPS5, active compounds read low 0.995 | S. cerevisiae deletion strains, locus YOR070C, strain gyp1, active compounds read low 0.976 | S. cerevisiae deletion strains, locus YOR080W, strain dia2, active compounds read low 0.982 | S. cerevisiae deletion strains, locus YOR083W, strain WHI5, active compounds read low 0.968 | S. cerevisiae deletion strains, locus YOR106W, strain vam3, active compounds read low 1.01 | S. cerevisiae deletion strains, locus YOR136W, strain idh2, active compounds read low 1 | S. cerevisiae deletion strains, locus YOR144C, strain elg1, active compounds read low 0.984 | S. cerevisiae deletion strains, locus YOR184W, strain ser1, active compounds read low 1.01 | S. cerevisiae deletion strains, locus YOR231W, strain MKK1, active compounds read low 0.903 | S. cerevisiae deletion strains, locus YOR265W, strain rbl2, active compounds read low 0.961 | S. cerevisiae deletion strains, locus YOR270C, strain vph1, active compounds read low 0.974 | S. cerevisiae deletion strains, locus YOR290C, strain snf2, active compounds read low 0.948 | S. cerevisiae deletion strains, locus YOR316C, strain cot1, active compounds read low 0.981 | S. cerevisiae deletion strains, locus YPL051W, strain arl3, active compounds read low 0.983 | S. cerevisiae deletion strains, locus YPL055C, strain LGE1, active compounds read low 1.05 | S. cerevisiae deletion strains, locus YPL078C, strain atp4, active compounds read low 0.972 | S. cerevisiae deletion strains, locus YPL106C, strain sse1, active compounds read low 0.966 | S. cerevisiae deletion strains, locus YPL240C, strain hsp82, active compounds read low 0.956 | S. cerevisiae deletion strains, locus YPL241C, strain CIN2, active compounds read low 0.989 | S. cerevisiae deletion strains, locus YPL256C, strain CLN2, active compounds read low 0.865 | S. cerevisiae deletion strains, locus YPR119W, strain clb2, active compounds read low 0.99 | S. cerevisiae deletion strains, locus YPR141C, strain kar3, active compounds read low 0.965 | S. cerevisiae deletion strains, locus YPR163C, strain tif3, active compounds read low 0.997 | S. cerevisiae deletion strains, locus YPR167C, strain met16, active compounds read low 0.983 | S. cerevisiae deletion strains, strain wtn01, active compounds read low 1.01 | S. cerevisiae strains, strain wild type, active compounds read low 0.992
active: S. cerevisiae deletion strains, locus YLR113W, strain HOG1, active compounds read low 0.827
